# Measured values taken from the supplement of paper PMC4466140.
# Columns and labels:
# Test in all cases: SPOT peptide array binding signal intensity (averaged, normalized) (arbitrary units (background-subtracted, floor 0; scale differs between SH3 domains)); higher = stronger binding of the SH3 domain to the peptide
# [1] = biological target: AgAbp1
# How it was run: (§1)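 SH3 domains from four yeast species were expressed as GST fusions in E. coli BL21(DE3) and purified on glutathione Sepharose. Each was incubated at 10 μg/ml overnight at 4°C in TBS-based blocking buffer on cellulose membranes bearing synthetic 15-mer peptides, in which serines replaced cysteines. Bound protein was detected with anti-GST antibody, an HRP anti-mouse secondary and luminol, then imaged and quantified with Genespotter. The binding signal is the normalized, background-subtracted spot intensity averaged over replicates, in arbitrary units that are not the same from one domain to another.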
# [2] = biological target: AgBbc1
# How it was run: as §1
# [3] = biological target: AgBem1-D1
# How it was run: as §1
# [4] = biological target: AgBzz1-D1
# How it was run: as §1
# [5] = biological target: AgBzz1-D2
# How it was run: as §1
# [6] = biological target: AgCyk3
# How it was run: as §1
# [7] = biological target: AgFus1
# How it was run: as §1
# [8] = biological target: AgHof1
# How it was run: as §1
# [9] = biological target: AgHse1
# How it was run: as §1
# [10] = biological target: AgLsb1
# How it was run: as §1
# [11] = biological target: AgLsb4
# How it was run: as §1
# [12] = biological target: AgMyo5
# How it was run: as §1
# [13] = biological target: AgNbp2
# How it was run: as §1
# [14] = biological target: AgRvs167
# How it was run: as §1
# [15] = biological target: AgSho1
# How it was run: as §1
# [16] = biological target: AgSla1-D1-D2
# How it was run: as §1
# [17] = biological target: AgSla1-D3
# How it was run: as §1
# [18] = biological target: CaAbp1-D1
# How it was run: as §1
# [19] = biological target: CaAbp1-D2
# How it was run: as §1
# [20] = biological target: CaBbc1
# How it was run: as §1
# [21] = biological target: CaBem1-D1
# How it was run: as §1
# [22] = biological target: CaBzz1-D1
# How it was run: as §1
# [23] = biological target: CaBzz1-D2
# How it was run: as §1
# [24] = biological target: CaCyk3
# How it was run: as §1
# [25] = biological target: CaFus1
# How it was run: as §1
# [26] = biological target: CaHof1
# How it was run: as §1
# [27] = biological target: CaHse1
# How it was run: as §1
# [28] = biological target: CaLsb1
# How it was run: as §1
# [29] = biological target: CaLsb4
# How it was run: as §1
# [30] = biological target: CaMyo5
# How it was run: as §1
# [31] = biological target: CaNbp2
# How it was run: as §1
# [32] = biological target: CaRvs167
# How it was run: as §1
# [33] = biological target: CaRvs167-3
# How it was run: as §1
# [34] = biological target: CaSho1
# How it was run: as §1
# [35] = biological target: CaSla1-D1-D2
# How it was run: as §1
# [36] = biological target: CaSla1-D3
# How it was run: as §1
# [37] = biological target: ScAbp1
# How it was run: as §1
# [38] = biological target: ScBbc1
# How it was run: as §1
# [39] = biological target: ScBem1-D1
# How it was run: as §1
# [40] = biological target: ScBzz1-D1
# How it was run: as §1
# [41] = biological target: ScBzz1-D2
# How it was run: as §1
# [42] = biological target: ScCyk3
# How it was run: as §1
# [43] = biological target: ScFus1
# How it was run: as §1
# [44] = biological target: ScHof1
# How it was run: as §1
# [45] = biological target: ScHse1
# How it was run: as §1
# [46] = biological target: ScLsb1
# How it was run: as §1
# [47] = biological target: ScLsb2
# How it was run: as §1
# [48] = biological target: ScLsb3
# How it was run: as §1
# [49] = biological target: ScLsb4
# How it was run: as §1
# [50] = biological target: ScMyo3
# How it was run: as §1
# [51] = biological target: ScMyo5
# How it was run: as §1
# [52] = biological target: ScNbp2
# How it was run: as §1
# [53] = biological target: ScPex13
# How it was run: as §1
# [54] = biological target: ScRvs167
# How it was run: as §1
# [55] = biological target: ScSho1
# How it was run: as §1
# [56] = biological target: ScSla1-D1-D2
# How it was run: as §1
# [57] = biological target: ScSla1-D3
# How it was run: as §1
# [58] = biological target: SpAbp1-D1
# How it was run: as §1
# [59] = biological target: SpBbc1
# How it was run: as §1
# [60] = biological target: SpBzz1-D1
# How it was run: as §1
# [61] = biological target: SpBzz1-D2
# How it was run: as §1
# [62] = biological target: SpCyk3
# How it was run: as §1
# [63] = biological target: SpHof1
# How it was run: as §1
# [64] = biological target: SpHof1-2
# How it was run: as §1
# [65] = biological target: SpHof1-3
# How it was run: as §1
# [66] = biological target: SpHse1
# How it was run: as §1
# [67] = biological target: SpLsb1
# How it was run: as §1
# [68] = biological target: SpLsb4
# How it was run: as §1
# [69] = biological target: SpMyo1
# How it was run: as §1
# [70] = biological target: SpNbp2
# How it was run: as §1
# [71] = biological target: SpPex13
# How it was run: as §1
# [72] = biological target: SpRvs167
# How it was run: as §1
# [73] = biological target: SpSla1-D1-D2
# How it was run: as §1
# [74] = biological target: SpSla1-D3
# How it was run: as §1
binder,measurement,setting,value
PHNPSPFFPPPDFND,SPOT peptide array binding signal intensity,[1],≤ 0
same,SPOT peptide array binding signal intensity,[2],3
same,SPOT peptide array binding signal intensity,[3],16.5
same,SPOT peptide array binding signal intensity,[4],5
same,SPOT peptide array binding signal intensity,[5],22
same,SPOT peptide array binding signal intensity,[6],≤ 0
same,SPOT peptide array binding signal intensity,[7],≤ 0
same,SPOT peptide array binding signal intensity,[8],≤ 0
same,SPOT peptide array binding signal intensity,[9],71
same,SPOT peptide array binding signal intensity,[10],3
same,SPOT peptide array binding signal intensity,[11],≤ 0
same,SPOT peptide array binding signal intensity,[12],610
same,SPOT peptide array binding signal intensity,[13],42
same,SPOT peptide array binding signal intensity,[14],0.667
same,SPOT peptide array binding signal intensity,[15],≤ 0
same,SPOT peptide array binding signal intensity,[16],≤ 0
same,SPOT peptide array binding signal intensity,[17],≤ 0
same,SPOT peptide array binding signal intensity,[18],2
same,SPOT peptide array binding signal intensity,[19],28
same,SPOT peptide array binding signal intensity,[20],14
same,SPOT peptide array binding signal intensity,[21],≤ 0
same,SPOT peptide array binding signal intensity,[22],1.5
same,SPOT peptide array binding signal intensity,[23],1.53e-05
same,SPOT peptide array binding signal intensity,[24],1
same,SPOT peptide array binding signal intensity,[25],32.5
same,SPOT peptide array binding signal intensity,[26],≤ 0
same,SPOT peptide array binding signal intensity,[27],2
same,SPOT peptide array binding signal intensity,[28],≤ 0
same,SPOT peptide array binding signal intensity,[29],28
same,SPOT peptide array binding signal intensity,[30],112
same,SPOT peptide array binding signal intensity,[31],40.5
same,SPOT peptide array binding signal intensity,[32],0.333
same,SPOT peptide array binding signal intensity,[33],≤ 0
same,SPOT peptide array binding signal intensity,[34],7.5
same,SPOT peptide array binding signal intensity,[35],≤ 0
same,SPOT peptide array binding signal intensity,[36],≤ 0
same,SPOT peptide array binding signal intensity,[37],≤ 0
same,SPOT peptide array binding signal intensity,[38],0.5
same,SPOT peptide array binding signal intensity,[39],≤ 0
same,SPOT peptide array binding signal intensity,[40],≤ 0
same,SPOT peptide array binding signal intensity,[41],10.5
same,SPOT peptide array binding signal intensity,[42],≤ 0
same,SPOT peptide array binding signal intensity,[43],≤ 0
same,SPOT peptide array binding signal intensity,[44],0.25
same,SPOT peptide array binding signal intensity,[45],5
same,SPOT peptide array binding signal intensity,[46],≤ 0
same,SPOT peptide array binding signal intensity,[47],≤ 0
same,SPOT peptide array binding signal intensity,[48],≤ 0
same,SPOT peptide array binding signal intensity,[49],1
same,SPOT peptide array binding signal intensity,[50],920
same,SPOT peptide array binding signal intensity,[51],613
same,SPOT peptide array binding signal intensity,[52],5
same,SPOT peptide array binding signal intensity,[53],512
same,SPOT peptide array binding signal intensity,[54],≤ 0
same,SPOT peptide array binding signal intensity,[55],≤ 0
same,SPOT peptide array binding signal intensity,[56],≤ 0
same,SPOT peptide array binding signal intensity,[57],3
same,SPOT peptide array binding signal intensity,[58],5
same,SPOT peptide array binding signal intensity,[59],≤ 0
same,SPOT peptide array binding signal intensity,[60],30
same,SPOT peptide array binding signal intensity,[61],1
same,SPOT peptide array binding signal intensity,[62],≤ 0
same,SPOT peptide array binding signal intensity,[63],≤ 0
same,SPOT peptide array binding signal intensity,[64],≤ 0
same,SPOT peptide array binding signal intensity,[65],≤ 0
same,SPOT peptide array binding signal intensity,[66],69.8
same,SPOT peptide array binding signal intensity,[67],18
same,SPOT peptide array binding signal intensity,[68],≤ 0
same,SPOT peptide array binding signal intensity,[69],118
same,SPOT peptide array binding signal intensity,[70],3
same,SPOT peptide array binding signal intensity,[71],≤ 0
same,SPOT peptide array binding signal intensity,[72],3.33
same,SPOT peptide array binding signal intensity,[73],≤ 0
same,SPOT peptide array binding signal intensity,[74],≤ 0
